# Experimental data taken from PubChem BioAssay.
# Values joined by “and” are separate entries in the source; they are usually repeats but may differ in a detail not shown here. Identical values can stand only once. Active and inactive are the calls of the source. Cut-off read from the data, not from the text of the source, unless noted: active = parasite load remaining mostly below about 12% (no sharp cut-off); inactive = mostly above about 10%.
# Columns and labels:
# [1] = liver-stage malaria parasite growth inhibition, primary screen, cell-based, HepG2, luciferase luminescence, HepG2 viability (AID 624349);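 note: 100% = mean of DMSO negative control wells on the same plate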; conditions: P. berghei liver stage in HepG2, luciferase luminescence, concentration not given here; parasite load remaining: stronger effect = lower value; viability: measured here: HepG2 viability without parasites
# [2] = sensitizers of A549 cells to miR-34 induction, primary screen, imaging, A549 dox-inducible miR-34, nuclei and caspase counts (AID 1347080;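 active = compounds whose cell count with miR-34 switched on is under 0.7 times the count with it off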); conditions: A549 miR-34 inducible, Hoechst nuclei count, 48 h
# [3] = hESC survival regulators, cell-based (AID 493140; call rule not given here;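 note: cells exposed to compounds for four days before counting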); conditions: human embryonic stem cell survival screen; stronger effect = higher value
# [4] = inhibitors of Cryptococcus chitosan production, flow cytometry, Cibacron Brilliant Red staining (AID 1347148; call rule not given here;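 note: compound exposure lasted three days at 37 degrees C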); conditions: Cryptococcus neoformans chitosan, stronger effect = lower value; at 10 µM unless noted
# [5] = stronger effect = lower value, cell number ratio, induced over uninduced
# [6] = measured here: relative caspase fold change +Dox/-Dox
# [7] = measured here: total cells with miR-34 induction, stronger effect = lower value
# [8] = measured here: total cells without miR-34 induction
Compound,parasite load remaining [1],viability [1],"fold change [2, 5]","fold change [2, 6]","cell count [2, 7]","cell count [2, 8]",survival [3],fold change ([2]; stronger effect = lower value),fold fluorescence [4]
C=C1[C@@H](O)[C@]23C[C@@H]1[C@@H](O)C[C@H]2[C@@]12C4[C@@H]3C[C@@H]1[C@@](C)(CC[C@@H]2O)CN4CC,76.8% (inactive),104%,0.894 (inactive),0.861,8910,9970,,,
COc1ccc(C[C@@H]2NC[C@@H](O)[C@@H]2OC(C)=O)cc1,4.56% (inactive),32.9%,,1.1,1100,1160,0.25 (inactive),0.95 (inactive),
CCN1C[C@]2(COC)CC[C@H](O)[C@]34C1[C@H](C[C@H]23)[C@@]1(O)C[C@H](OC)[C@H]2C[C@@H]4[C@@H]1[C@H]2OC(C)=O,81.9% (inactive),71.5%,0.961 (inactive),0.467,9850,10200,,,
CCN1C[C@]2(COC)CC[C@H](O)[C@]34C1[C@](O)([C@@H](OC)[C@H]23)[C@@]1(O)C[C@H](OC)[C@H]2C[C@@H]4[C@@H]1[C@H]2OC,79.1% (inactive),102%,0.871 (inactive),0.967,9200,10600,,,
C[C@H]1CCC2(NC1)O[C@H]1C[C@H]3[C@@H]4CC[C@H]5C[C@@H](O[C@@H]6O[C@H](CO)[C@H](O[C@@H]7O[C@H](CO)[C@@H](O)[C@H](O[C@@H]8OC[C@@H](O)[C@H](O)[C@H]8O)[C@H]7O[C@@H]7O[C@H](CO)[C@@H](O)[C@H](O)[C@H]7O)[C@H](O)[C@H]6O)CC[C@]5(C)[C@H]4CC[C@]3(C)[C@H]1[C@@H]2C (some centres undefined),1.56% (inactive),9.75%,0.761 (inactive),0.652,430,564,,,
C[C@@H]1O[C@@H](O[C@@H]2C=C3CCC4C(CC[C@]5(C)[C@@H](c6ccc(=O)oc6)CC[C@]45O)[C@@]3(C)CC2)[C@H](O)[C@H](O)[C@H]1O (some centres undefined),0.58% (inactive),13.4%,1.51 (inactive),0.74,696,460,,,
COc1ccc(C(=O)OC2C[C@H]3CC[C@H](C2)N3C)cc1OC (some centres undefined),72.9% (inactive),108%,0.888 (inactive),1.53,9600,10800,,,
CN1C2CCCC1CC(=O)C2,169% (inactive) and 77.1% (inactive),110% and 77.5%,0.891 (inactive),1.28,9180,10300,10.2 (inactive),,
C=C1[C@@H]2CC[C@H]3[C@]4(C)C[C@H](O[C@H]5O[C@H](CO)[C@@H](OS(=O)(=O)O)[C@H](OS(=O)(=O)O)[C@H]5OC(=O)CC(C)C)C[C@@H](C(=O)O)[C@H]4CC[C@]3(C2)[C@H]1O,72.2% (inactive),97.4%,0.879 (inactive),0.935,8890,10100,,,
COc1cc2c(cc1O)[C@@H]1Cc3ccc(OC)c(O)c3CN1CC2,152% (inactive),92.5%,0.78 (inactive),1.3,2600,3330,,,
O=c1ccc2cc(OC3O[C@H](CO)[C@@H](O)[C@H](O)[C@H]3O)c(O)cc2o1 (some centres undefined),70.5% (inactive),96.1%,0.976 (inactive),0.932,9360,9590,,,
C=C1[C@@H](O)C2O[C@@]3(CCC2O[C@@H]1C(O)C[C@H](C)C1O[C@@]2(CCCCO2)CC[C@H]1C)CC[C@@H](/C=C/[C@@H](C)[C@@H]1CC(C)=C[C@@]2(O[C@H](C[C@@](C)(O)C(=O)O)CCC2O)O1)O3 (some centres undefined),,,,,,,,,14.3 [at 6.2 µM] (inactive)
CO[C@H](C)C(O)(C(=O)OCC1=CCN2CC[C@H](O)[C@@H]12)C(C)C (some centres undefined),69.7% (inactive),101%,0.879 (inactive),1.23,8290,9440,,,
C=C[C@]12CN(C)[C@@H]3[C@H]4COC(CC41)[C@]1(C(=O)Nc4ccccc41)[C@@H]32,100% (inactive),94.8%,0.845 (inactive),1.55,8470,10000,,,
COc1cc(C(=O)OC2C[C@H]3CC[C@@H](C2)N3C)ccc1O (some centres undefined),90.6% (inactive),98.9%,,1.48,8240,9120,,0.903 (inactive),
CCN1C[C@@]2(COC)C3[C@@H](OC)[C@H]4[C@@H]1[C@@]3(C1C[C@@]3(O)[C@H](OC(=O)c5ccccc5)C1[C@]4(OC(C)=O)[C@@H](O)[C@H]3OC)[C@@H](OC)C[C@H]2O (some centres undefined),56% (inactive) and 73.1% (inactive),104% and 80.1%,,1.14,8650,9900,3.83 (inactive),0.874 (inactive),
CN1[C@@H]2CC(=O)C[C@H]1[C@H](O)C2,87.8% (inactive),81.1%,0.914 (inactive),0.592,8350,9140,,,
CN1CCC2=C[C@H](O)[C@H]3OC(=O)c4cc5c(cc4[C@H]3[C@@H]21)OCO5,42.8% (inactive),96.9%,0.881 (inactive),1.04,6350,7210,,,
CCNC(=O)[C@@H]1O[C@H](n2cnc3c(N)ncnc32)C(O)[C@@H]1O (some centres undefined),,,,,,,,,4.97 [at 162.2 µM] (inactive)
CN(C)[C@@H]1C(=O)C(C(N)=O)=C(O)[C@@]2(O)C(=O)C3=C(O)c4c(O)ccc(Cl)c4[C@@](C)(O)C3C[C@@H]12 (some centres undefined),51% (inactive),46.7%,0.828 (inactive),1.43,7670,9260,,,
CC(Cc1ccccc1)NCCC(c1ccccc1)c1ccccc1 (centres undefined) (tested in a mixture with another compound),65.1% (inactive),77.8%,,1.52,5460,6790,,0.804 (inactive),
